High-throughput results (PubChem BioAssay)
A selection: hits, their analogues and other compounds. The true share with any hit is near 11%.
MCF10A rereplic – DNA re-replication induction in MCF 10a cells | MCF 10A DNA re-replication, Hoechst nuclear intensity, 48 h | Potency, µM (highest dose often 46.1 µM), without a hit: top-dose activity, positive = re-replication, usual class: activators | 350,000 tested, 2.9% active | AID 624296; further: potency means the concentration at half of the fitted maximal effect; % of control where 0% means no effect; nearly all actives have a fitted effect of over 50% in size
RORg inh – inhibitors of mouse ROR gamma transcriptional activity; Drosophila S2 Gal4-RORgamma UAS-luciferase reporter, 20 h; Potency, µM (doses to about 53.6 µM), for the others: at the highest dose activity change, negative = inhibition, usual class: inhibitors; 310,000 tested, 5.4% active; AID 2551; further: potency means the concentration at half of the fitted maximal effect; on the % scale 0 is the no-effect control and ±100 the full control effect; nearly all actives have a fitted effect of over 60% in size
Target sequence (P51450 whole entry, looked up, the tested form may be a part): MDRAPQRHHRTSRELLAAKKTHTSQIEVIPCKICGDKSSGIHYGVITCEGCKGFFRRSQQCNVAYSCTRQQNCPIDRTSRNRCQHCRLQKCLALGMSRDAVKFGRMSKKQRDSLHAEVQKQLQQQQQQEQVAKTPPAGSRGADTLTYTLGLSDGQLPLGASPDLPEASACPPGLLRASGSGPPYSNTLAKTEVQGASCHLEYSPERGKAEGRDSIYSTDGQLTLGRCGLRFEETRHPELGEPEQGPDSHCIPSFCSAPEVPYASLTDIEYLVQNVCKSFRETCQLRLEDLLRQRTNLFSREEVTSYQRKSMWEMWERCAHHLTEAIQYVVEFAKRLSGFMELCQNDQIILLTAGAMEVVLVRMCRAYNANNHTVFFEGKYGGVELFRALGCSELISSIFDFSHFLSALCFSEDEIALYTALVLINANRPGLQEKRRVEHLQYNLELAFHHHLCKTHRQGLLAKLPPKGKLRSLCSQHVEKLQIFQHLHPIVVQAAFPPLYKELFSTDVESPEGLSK
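ROR gamma transcriptional activity was tracked as Gal4-UAS luciferase output in stably transfected Drosophila Schneider cells, with compound added 1 hr before 700 uM copper sulfate induction and a 20 hr ambient-temperature incubation.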
Gal4-VP16 FLuc – Gal4-VP16 reporter inhibition counter-screen; Drosophila S2 Gal4-VP16 UAS-luciferase, luminescence, 20 h; Potency, µM (highest dose often 53.6 µM), for inactives: top-dose activity, negative = inhibition, most hits filed as inhibitors; 310,000 tested, 3.5% active; AID 2546;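 further: Gal4-VP16 expression switched on by copper sulfate through the metallothionein promoter; potency means the concentration at half of the fitted maximal effect; on the % scale 0 is the no-effect control and ±100 the full control effect; nearly all actives have a fitted effect of over 50% in size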
IL-1B inflam inh – blocks inflammasome-driven IL-1 beta release; THP-1 LPS/ATP IL-1B secretion, AlphaLISA, 16 h; stronger effect = lower value; AID 743279; 360,000 tested, 4.7% active; activity change, % at 57.5 µM; in the data active means activity change below about -50%; inconclusive means mostly about -30% to -49%; further: on the % scale 0 is the no-effect control and ±100 the full control effect
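THP-1 cells pretreated 1 hr with compounds (up to 57.5 uM final), then stimulated with LPS (250 ng/mL final) plus ATP (1.25 mM final); secreted IL-1B measured by AlphaLISA after 16 hr, decreased signal indicating inhibition.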
SW480 rerep – DNA re-replication induction in SW480 cells; SW480 DNA re-replication, Hoechst DNA content imaging, 48 h; Potency, µM (top dose mostly 46.1 µM), inactives show at the highest dose re-replication activation, usual class: activators; 340,000 tested, 1.8% active; further: potency means the concentration at half of the fitted maximal effect; % of control where 0% means no effect; nearly all actives have a fitted effect of over 55% in size
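Hoechst fluorescence of nuclei (405 nm excitation, 500-530 nm emission) measured by plate-scanning imager after 48 hr compound exposure at 37 C; re-replication scored as increased number of nuclei with elevated intensity.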
Active calls of the source: *; ? = inconclusive; nt = not tested or not shown; [ ] = another dose, or the depositor's remark. Unless noted, the call rests on the fitted dose curve; in most records, active means well fitted curve in the direction sought with a large enough effect; inconclusive means small, poorly fitted or top-dose-only effect, or another doubt; inactive means no such curve, though single readings can be large; an effect the other way counts as inactive or inconclusive.

SMILES	MCF10A rereplic	RORg inh	Gal4-VP16 FLuc	IL-1B inflam inh	SW480 rerep
Fc1ccc(-c2nnc(NC3=NCCCCC3)o2)cc1	10%	2.8µM*	?	11	-3%
O=C(N/N=C/c1ccccc1O)C(=O)Nc1ccccn1	-8%	1.4µM*	10µM*	68	-9%
Cc1ccnc(NC(=O)c2ccc(S(=O)(=O)N3CCCCCC3)cc2)c1	1%	nt	nt	-13	-7%
CC(NC(=O)COC(=O)c1ccccc1F)C1CC2CCC1C2 (configuration not stated)	-2%	nt	nt	-11	-9%
COc1ccc(C(=O)N2CCC[C@@]3(CCN(C(=O)Nc4ccccc4)C3)C2)cc1	nt	-38%	3%	nt	nt
COc1ccc(NC(=S)NC(=O)/C=C/c2ccccc2)cc1	-1%	7.1µM*	7.1µM*	-25	3%
CCN(CC(=O)Nc1ccc(NC(C)=O)cc1)C(=O)c1ccc(=O)n(C)n1	-7%	nt	nt	-3	-4%
Cc1c(Cl)cccc1NC(=O)CSCC(N)=O	6%	16%	0%	22	-3%
CC1(C)CC(=O)C(C=Nc2cccnc2)=C(O)C1	-8%	-21%	-7%	-2	-9%
FC(F)Oc1cccc(NC(=S)N2CCN(c3ccccn3)CC2)c1	-6%	7.1µM*	-7%	-14	2%
COc1ccc(C(CNC(=O)c2cccc(S(=O)(=O)Nc3ccc(F)cc3)c2)N2CCOCC2)cc1 (configuration not stated)	-3%	nt	nt	13	-6%
COc1ccc(-c2n[nH]c(=S)n2-c2ccc3c(c2)OCCO3)cc1	-2%	2.8µM*	?	17	-2%
OC(CNCCc1ccccc1)COc1ccc(OCC(O)CNCCc2ccccc2)cc1 (configuration not stated)	?	-43%	-8%	-91*	?
CCCCOc1ccc(N(CC(=O)NCCOC)C(=O)CCC(=O)Nc2ccccn2)cc1	-2%	-7%	-1%	0	-8%
CNC(=O)COC(=O)c1ccc2c(c1)NC(=O)C1CCCN21 (configuration not stated)	nt	-3%	2%	nt	nt
CCOC(=O)N1CCN(C(=O)c2ccc3c(c2)N(Cc2cc(C)ccc2C)C(=O)c2ccccc2S3=O)CC1 (configuration not stated)	2%	18%	-8%	-15	-1%
O=C(O)c1ccc(N2C(=O)CSC2=S)cc1	17%	nt	nt	-62*	-10%
Cc1nn(C)c(C)c1CN(Cc1nc(-c2cc(F)ccc2F)oc1C)C1CC1	4%	28µM*	-9%	-25	1%
Nn1cc(-c2ccccc2)nc1SCC(=O)NCCc1ccccc1	-2%	-4%	5%	?	-4%
CCn1cc(/C=C/C(=O)c2ccc(O)cc2)c(C)n1	1%	2.2µM*	4µM*	-81*	-7%
Cc1ccc(S(=O)(=O)CCC(=O)Nc2cccc(S(=O)(=O)N3CCCCCC3)c2)cc1	16%	nt	nt	23	5%
Cc1ccc(S(=O)(=O)Nc2ccccc2O)cc1	nt	nt	nt	-8	nt
O=C(OCC1OC(OC(=O)c2cc(O)c(O)c(OC(=O)c3cc(O)c(O)c(O)c3)c2)[C@@H](OC(=O)c2cc(O)c(O)c(OC(=O)c3cc(O)c(O)c(O)c3)c2)C(OC(=O)c2cc(O)c(O)c(OC(=O)c3cc(O)c(O)c(O)c3)c2)C1OC(=O)c1cc(O)c(O)c(OC(=O)c2cc(O)c(O)c(O)c2)c1)c1cc(O)c(O)c(OC(=O)c2cc(O)c(O)c(O)c2)c1 (some centres not stated)	-11%	?	?	nt	-15%
COc1ccc(Br)cc1/C(C)=N/NC1=NCCN1	?	?	13µM*	-76*	-3%
O=C(/C=C/c1ccc(Cl)cc1Cl)c1ccc[nH]1	117%	32%	6%[10 µM]	-86*	?
SMILES	MCF10A rereplic	RORg inh	Gal4-VP16 FLuc	IL-1B inflam inh	SW480 rerep
O=c1[nH]c(=O)n(-c2ccccc2)c2c1C(C(F)(F)F)(C(F)(F)F)N=C(CCC1CCCCC1)N2	16µM*	-1%	-16%	21	?
CN(Cc1ccc(Cl)cc1)C(=O)COC(=O)c1ccc(-c2ccc(O)cc2)cc1	?	nt	nt	-1	?
CC1CCc2nc(NC(=O)C3COc4ccccc4O3)sc2C1 (configuration not stated)	3%	?	10µM*	-18	-7%
CC(C)CN(C(=O)COC(=O)CCSc1ccc(Cl)cc1)c1c(N)n(Cc2ccccc2)c(=O)[nH]c1=O	nt	nt	nt	2	nt
CC(/C=C/C(=O)c1ccc(C)cc1)=C\c1ccccc1	?	-16%	-7%	-30	-1%
O=C1CC(c2ccc3c(c2)OCCO3)Oc2ccc([N+](=O)[O-])cc21 (configuration not stated)	16µM*	11µM*	13µM*	-69*	-4%
CCc1ccc(S(=O)(=O)Nc2cc3c(cc2C)n(C)c(=O)n3C)cc1	?	?	7.1µM*	29	-7%
CN1CCN(C2=Cc3ccccc3Sc3cc(F)c(Cl)cc32)CC1	?	?	?	-62*	1%
COc1ccc(CNc2nc(-c3ccc(N(C)C)cc3)nc3ccccc23)c(OC)c1	nt	5µM*	5µM*	nt	nt
Cc1ccccc1Nc1oc(-c2ccccc2)nc1CCc1ccccc1	nt	-19%	-4%	nt	nt
N#Cc1ccc(OCC(=O)N2CCN(S(=O)(=O)c3cccc(Cl)c3)CC2)cc1	-7%	nt	nt	-11	-1%
N#C/C(=C\c1ccc(Sc2nc3ccccc3[nH]2)o1)c1ccccc1	?	-18%	?	-73*	43%
CCNC(=S)N/N=C/c1ccc(C#N)cc1	17%	7.1µM*	18µM*	0	-11%
CC(=O)Nc1ccc2c(c1)C(=O)c1ccccc1C2=O	20%	?	-14%	-6	7%
Cc1ccc(-c2nc(S(=O)(=O)c3ccccc3)c(SCC(=O)NCC3CCCO3)o2)cc1 (configuration not stated)	-15%	?	0%	-25	9%
O=C(CN1CCN(c2cccc(Cl)c2)CC1)NC1CCCc2ccccc21 (configuration not stated)	21µM*	30%	-4%	-73*	1%
CCOc1ccc2c(c1)OC(c1ccc(OC)cc1)(C(F)(F)F)NC2=O (configuration not stated)	2.3µM*	58%	-3%	-29	5.2µM*
COC(=O)c1ccc(-c2ccc(/C=N/NC(=O)Cc3nnc(N)s3)o2)cc1	2%	6%	13%	-86*	?
O=c1cnc2cnc(Nc3ccccc3)nc2n1C[C@H]1CCCO1	nt	-37%	?	nt	nt
COCCOC(=O)c1[nH]c2c(c1C)C(=O)CC(c1ccco1)C2 (configuration not stated)	8.2µM*	-6%	-8%	77	1µM*
C#CCn1c(=NC(=O)c2ccc(Cl)s2)sc2cccc(OC)c21	18µM*	2.2µM*	-17%	35	11%
CS(=O)(=O)Nc1cccc(-c2nc(Nc3ccncc3)c3ccccc3n2)c1	nt	?	6%	nt	nt
c1cc2[nH]snc2c2nc(C3CC3)nc12	21µM*	10%	4%	-86*	20%
Cc1c(Cl)cccc1NC(=S)NCCCN(C)C	10%	-12%	-9%	-13	0%
N#Cc1cc(-c2ccc(Cl)cc2)cnc1Sc1ccc(F)cc1	15µM*	-5%	-1%	-1	9%
CCOC(=O)N(C)c1c(CC)nc2c(OCc3ccc(Cl)cc3)cccn12	nt	nt	nt	-27	nt
N=C1/C(=C/c2cccn2-c2ccc([N+](=O)[O-])cc2)C(=O)N=C2SC=CN12	-78%	8%	-12%	0	0%
Cc1cc(-c2n[nH]c(=S)n2/N=C/c2ccc(C)o2)n[nH]1	0%	-8%	-1%	-3	?
CC(C)=NOCc1cccc(-c2cc(-c3ccccc3)no2)c1	nt	13%[10 µM]	2%[10 µM]	nt	nt
